Screens from PubChem BioAssay.
The entries come from a sample that favours hits as a whole.
GoLoco inh red – inhibitors of human Gai1-RGS12 GoLoco interaction (red fluorophore). hit rate 0.44% among 230,000. Potency, µM (doses to about 61.6 µM), for inactives: top-dose activity, negative = inhibition, actives largely listed as inhibitors. AID 880. Gai1:RGS12 GoLoco peptide FP, rhodamine, 10 min. P63096; active means well fitted inhibition curve with a large enough effect, not every such curve was filed as active; inactive means no such curve, though single readings can be large or run the other way; further: nearly all actives have a fitted effect of over 30% in size
L3MBTL1 inh – inhibitors of human L3MBTL1; AlphaScreen L3MBTL1–H3K9me1 peptide binding; Potency, µM (top dose mostly 57.1 µM), without a hit: at the top dose activity, negative = inhibition, most hits filed as inhibitors; hit rate 0.66% among 230,000; further: nearly all actives have a fitted effect of over 60% in size
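L3MBTL1 50 nM + b-AHA-H3(1-15)K9me1 75 nM, 30 min RT; compound added, 30 min RT; streptavidin donor/Ni-chelate acceptor beads 10 ug/mL each final, 30 min RT dark; AlphaScreen read.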
JMJD2E inh – JMJD2E (human) inhibition; B2RXH2; JMJD2E catalytic domain, FDH-coupled NADH fluorescence (FDH is formaldehyde dehydrogenase); Potency, µM (highest dose often 57.1 µM), inactives show top-dose activity change, negative = inhibition, usual class: inhibitors; hit rate 1.6% among 230,000; AID 2147; active means well fitted inhibition curve with a large enough effect, not every such curve was filed as active; inconclusive means small, poorly fitted or top-dose-only effect, or another doubt; inactive means no such curve, though single readings can be large or run the other way;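 further: 0% = wells with enzyme and -100% = buffer wells without enzyme; nearly all actives have a fitted effect of over 50% in size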
BLM inh – inhibitors of human Bloom syndrome helicase BLM. P54132. recombinant BLM DNA unwinding, fluorescence dequenching. Potency, µM (series often up to 56.1 µM), for the others: at the highest dose activity change, negative = inhibition, actives largely listed as inhibitors. hit rate 0.2% among 350,000;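 further: plate controls were vehicle for no effect and no enzyme for full effect; nearly all actives have a fitted effect of over 35% in size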
Target sequence (P54132 whole entry, looked up): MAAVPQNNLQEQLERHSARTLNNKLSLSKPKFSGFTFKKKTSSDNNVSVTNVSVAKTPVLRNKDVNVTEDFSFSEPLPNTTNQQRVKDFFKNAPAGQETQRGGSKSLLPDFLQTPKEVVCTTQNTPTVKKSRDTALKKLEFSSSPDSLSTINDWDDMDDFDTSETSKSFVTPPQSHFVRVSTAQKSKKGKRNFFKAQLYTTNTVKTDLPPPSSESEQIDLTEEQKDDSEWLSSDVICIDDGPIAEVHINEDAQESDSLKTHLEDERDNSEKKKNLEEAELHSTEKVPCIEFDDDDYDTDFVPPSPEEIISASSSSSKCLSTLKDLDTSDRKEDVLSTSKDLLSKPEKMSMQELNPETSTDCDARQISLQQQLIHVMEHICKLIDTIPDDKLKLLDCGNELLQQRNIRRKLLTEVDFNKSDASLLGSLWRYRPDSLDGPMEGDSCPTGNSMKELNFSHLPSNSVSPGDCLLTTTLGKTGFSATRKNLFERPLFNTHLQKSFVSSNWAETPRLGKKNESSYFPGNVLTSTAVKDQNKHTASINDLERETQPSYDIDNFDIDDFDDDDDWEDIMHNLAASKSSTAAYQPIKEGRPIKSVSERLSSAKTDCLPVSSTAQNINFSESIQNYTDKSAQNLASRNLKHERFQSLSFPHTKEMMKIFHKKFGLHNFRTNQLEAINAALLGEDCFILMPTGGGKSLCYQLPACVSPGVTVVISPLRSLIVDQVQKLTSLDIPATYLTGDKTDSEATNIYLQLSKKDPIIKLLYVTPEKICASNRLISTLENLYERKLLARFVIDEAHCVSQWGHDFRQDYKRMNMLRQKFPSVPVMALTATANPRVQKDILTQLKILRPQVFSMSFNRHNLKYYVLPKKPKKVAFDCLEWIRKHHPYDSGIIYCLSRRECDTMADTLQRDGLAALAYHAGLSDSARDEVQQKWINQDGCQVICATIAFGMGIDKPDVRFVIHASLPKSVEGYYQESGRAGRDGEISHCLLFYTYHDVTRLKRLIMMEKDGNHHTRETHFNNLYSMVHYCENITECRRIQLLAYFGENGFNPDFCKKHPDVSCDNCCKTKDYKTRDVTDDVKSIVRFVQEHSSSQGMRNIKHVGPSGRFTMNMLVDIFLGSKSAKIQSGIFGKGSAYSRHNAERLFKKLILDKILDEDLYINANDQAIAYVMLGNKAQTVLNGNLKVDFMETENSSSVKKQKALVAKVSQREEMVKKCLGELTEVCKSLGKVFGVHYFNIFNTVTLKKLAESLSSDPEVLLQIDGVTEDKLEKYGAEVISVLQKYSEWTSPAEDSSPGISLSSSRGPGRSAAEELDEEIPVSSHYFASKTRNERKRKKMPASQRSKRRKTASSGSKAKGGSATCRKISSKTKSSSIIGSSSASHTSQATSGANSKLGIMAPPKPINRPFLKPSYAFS
RECQ1 inh-1 – RECQ1 (human) helicase inhibition. P46063. RECQ1 DNA unwinding, red fluorescence kinetic read. Potency, µM (doses to about 57.3 µM), for the others: at the top dose activity, negative = inhibition, actives largely listed as inhibitors. hit rate 0.54% among 240,000. AID 2549;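 further: plate controls were vehicle for no effect and no enzyme for full effect; nearly all actives have a fitted effect of over 30% in size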
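50 nM RECQ1T1 preincubated 15 min with compound in Tris pH 8.0 buffer with MgCl2, DTT, Tween-20 and 2.5 ug/ml poly(dI-dC); started with 200 nM TAMRA/BHQ-2 forked duplex and 2 mM ATP. Unwinding read as fluorescence (525/598 nm), two reads 2 h apart.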
APEX1 inh – APE1 (human) endonuclease inhibition; P27695; Potency, µM (doses to about 65.8 µM), for inactives: top-dose activity change, negative = inhibition, hits mostly inhibitors; recombinant APE1, TAMRA/BHQ-2 abasic DNA cleavage fluorescence; hit rate 0.35% among 350,000;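 further: plate controls were vehicle for no effect and reference inhibitor for full effect; nearly all actives have a fitted effect of over 55% in size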
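0.75 nM APE1 + cpd, 15 min RT; start w/ 50 nM TAMRA/BHQ-2 THF-abasic dsDNA; kinetic fluor 525/598 nm ×3 reads @60 s; Δ(read3−read1); normalized to DMSO and NSC13755 control wells.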
RECQ1 conf – confirmation of human RECQ1 helicase inhibitors. shares compounds with RECQ1 inh-1. AID 2708. hit rate 28% among 610. Potency, µM (top dose mostly 229 µM), without a hit: at the highest dose activity change, negative = inhibition, most hits filed as inhibitors. RECQ1 helicase DNA unwinding, fluorescence; further: nearly all actives have a fitted effect of over 45% in size
ADP FP counter – counter-screen for RECQ1 inhibitors: ADP displacement; shares compounds with RECQ1 inh-1; ADP fluorescence polarization displacement counterscreen; Potency, µM (highest dose often 228 µM), inactives show at the top dose activity change, negative = inhibition, most hits filed as inhibitors; hit rate 27% among 530; AID 2711; further: nearly all actives have a fitted effect of over 45% in size
RECQ1 inh-2 – blocks human RECQ1 DNA unwinding | shares compounds with RECQ1 inh-1 | recombinant RECQ1 DNA unwinding, red fluorescence | Potency, µM (highest dose often 119 µM), inactives show at the top dose activity, negative = inhibition, most hits filed as inhibitors | hit rate 15% among 1,100 | AID 504841; further: nearly all actives have a fitted effect of over 50% in size
Numbers without * were called inactive; [ ] = remark or other dose. Unless noted, the call rests on the fitted dose curve; in most records, active means well fitted curve in the direction sought with a large enough effect; inconclusive means small, poorly fitted or top-dose-only effect, or another doubt; inactive means no such curve, though single readings can be large; an effect the other way counts as inactive or inconclusive. Unless noted, on the % scale 0 is the no-effect control and ±100 the full control effect; potency means the concentration at half of the fitted maximal effect.

Screening Cc1cc(=O)oc2c(CN3CCCCC3)c(O)c(Cl)cc12 returned GoLoco inh red -8%, L3MBTL1 inh -7%, JMJD2E inh inconclusive, BLM inh 4%, RECQ1 inh-1 -6% and APEX1 inh 0%.
Screening Oc1cccc(C=Nc2cccc3ccccc23)c1O returned L3MBTL1 inh inconclusive, BLM inh -9% and APEX1 inh 1%.
Screening COc1cc(OC)cc(C(=O)NNC(=O)c2ccc(S(=O)(=O)N3CC(C)OC(C)C3)cc2)c1 (stereo not drawn) returned GoLoco inh red 4%, JMJD2E inh 10%, BLM inh 1%, RECQ1 inh-1 0%, APEX1 inh -12%, RECQ1 conf 10% and ADP FP counter -1%.
Cc1cccc(N2CCN(C(=O)CCS(=O)(=O)c3ccc(Br)cc3)CC2C)c1 (stereo not drawn) was read as GoLoco inh red 1%, JMJD2E inh -17%, BLM inh -28%, RECQ1 inh-1 35µM*, APEX1 inh -2% and RECQ1 inh-2 40µM*.
`Nc1c(S(=O)(=O)O)cc(Nc2cccc3ccccc23)c2c1C(=O)c1ccccc1C2=O` gave BLM inh inconclusive, RECQ1 inh-1 22µM*, APEX1 inh inconclusive and RECQ1 inh-2 inconclusive.
`O=C(Nc1cccc(S(=O)(=O)N2CCOCC2)c1)[C@@H]1CCCN1S(=O)(=O)c1ccc(Cl)cc1` gave GoLoco inh red 26%, L3MBTL1 inh -2%, JMJD2E inh -1%, BLM inh -8%, RECQ1 inh-1 -1%, APEX1 inh -1%, RECQ1 conf -9% and ADP FP counter 25%.
Screening COc1cc(/C=C2\SC(=S)N(Nc3ccccc3)C2=O)ccc1O returned GoLoco inh red 331%, L3MBTL1 inh inconclusive, JMJD2E inh 8%, BLM inh -28%, RECQ1 inh-1 -2% and APEX1 inh 6%.
For COc1ccc(/C=C2/SC(=O)N(CCC(=O)Nc3ccc(C)cc3)C2=O)cc1OC the results were GoLoco inh red 4%, L3MBTL1 inh -3%, JMJD2E inh 2%, BLM inh 3%, RECQ1 inh-1 inactive and APEX1 inh 2%.
`COc1ccc2c(c1-c1c3c(cc(Br)c1OC)CCCC3)CCCC2` gave GoLoco inh red 5%, JMJD2E inh 7%, BLM inh 2%, RECQ1 inh-1 0% and APEX1 inh -5%.
O=C(O)c1c(Cl)c(Cl)c(Cl)c(Cl)c1-c1c2cc(I)c(=O)c(I)c-2oc2c(I)c(O)c(I)cc12 was read as GoLoco inh red 33%, BLM inh 14µM*, RECQ1 inh-1 14µM*, APEX1 inh 14µM*, RECQ1 conf 45µM* and ADP FP counter 0.89µM*.
For COc1ccc2c(c1)c(=O)oc1cc(O)ccc12 the results were GoLoco inh red -7%, L3MBTL1 inh 20%, JMJD2E inh -11%, BLM inh -2%, RECQ1 inh-1 -13% and APEX1 inh -3%.
Screening COc1ccccc1CNc1nc(-c2ccc3c(c2)OCO3)nc2ccccc12 returned GoLoco inh red 0%, BLM inh -17%, RECQ1 inh-1 inconclusive, APEX1 inh 7% and RECQ1 inh-2 -13%.
`CNc1ccc(/C=C/C(=O)c2ccc(C)cc2)cc1[N+](=O)[O-]` gave GoLoco inh red 6%, L3MBTL1 inh -25%, JMJD2E inh 12%, BLM inh -7%, RECQ1 inh-1 inconclusive, APEX1 inh -11% and RECQ1 inh-2 53%.
`CC(=O)OCCNc1nc(-c2ccccc2)nc2ccccc12` gave GoLoco inh red -6%, L3MBTL1 inh 0%, JMJD2E inh inconclusive, BLM inh 1%, RECQ1 inh-1 inconclusive, APEX1 inh 10% and RECQ1 inh-2 -9%.
`CCOc1ccc(NC(=O)c2ccccc2NC(=O)CN(C)CC(=O)Nc2ccc(C)cc2)cc1` gave GoLoco inh red 2%, L3MBTL1 inh -8%, JMJD2E inh -2%, BLM inh -1%, RECQ1 inh-1 inconclusive, APEX1 inh -7% and RECQ1 inh-2 -2%.
O=C(O)C(NC(=O)C1CCCN1C(=O)OCc1ccccc1)c1ccccc1 (stereo not drawn) was read as BLM inh 0% and APEX1 inh 17%.
Screening CN1CCN(Cc2cc(Cl)c3cccnc3c2OC(=O)c2cccs2)CC1 returned GoLoco inh red -3%, L3MBTL1 inh -18%, JMJD2E inh inconclusive, BLM inh -8%, RECQ1 inh-1 -7% and APEX1 inh 12%.
`O=C(NC1CCCC1)c1ccc2nc(-c3ccco3)c(-c3ccco3)nc2c1` gave L3MBTL1 inh -27%, JMJD2E inh -3%, BLM inh inconclusive, RECQ1 inh-1 inconclusive, APEX1 inh inconclusive and RECQ1 inh-2 -21%.
Screening CCOC(=O)Oc1c(OC)cc(C(=O)O[C@@H]2C[C@@H]3CN4CCc5c([nH]c6cc(OC)ccc56)[C@H]4C[C@@H]3[C@H](C(=O)OC)[C@H]2OC)cc1OC returned L3MBTL1 inh -14% and APEX1 inh -13%.
`S=c1[nH]nc(-c2ccccn2)n1/N=C/c1ccccc1` gave GoLoco inh red 16%, L3MBTL1 inh inconclusive, JMJD2E inh inconclusive, BLM inh 4%, RECQ1 inh-1 inactive and APEX1 inh 17%.
For CCC(=O)C(C(=O)OC)[C@H](CCc1ccccc1)NC(=O)OC (stereo partly drawn) the results were GoLoco inh red -2%, JMJD2E inh -2%, BLM inh 0%, RECQ1 inh-1 inconclusive and APEX1 inh 26%.
For COc1ccc(C)cc1NC(=O)COC(=O)Cc1ccc(-c2ccccc2)cc1 the results were L3MBTL1 inh 6%, JMJD2E inh 7%, BLM inh -12%, RECQ1 inh-1 inconclusive, APEX1 inh 1% and RECQ1 inh-2 -7%.
`O=C(COc1ccccc1Cl)c1ccc[nH]1` gave GoLoco inh red 23%, JMJD2E inh -7%, BLM inh -26%, RECQ1 inh-1 inconclusive, APEX1 inh inconclusive and RECQ1 inh-2 -11%.
`CCn1c(SCC(=O)c2ccc(O)c(O)c2)nnc1-c1ccc(C)cc1` gave GoLoco inh red -5%, L3MBTL1 inh inconclusive, JMJD2E inh 25µM*, BLM inh -4%, RECQ1 inh-1 10µM*, APEX1 inh inconclusive, RECQ1 conf inconclusive, ADP FP counter -14%[91.9 µM] and RECQ1 inh-2 inconclusive.
For Cn1cnnc1SCC(=O)Nc1sc2c(c1C(N)=O)CCC2 the results were GoLoco inh red 73%, L3MBTL1 inh inconclusive, JMJD2E inh inconclusive, BLM inh inconclusive, RECQ1 inh-1 32µM*, APEX1 inh inconclusive and RECQ1 inh-2 inconclusive.
